# Measured values: PubChem BioAssay (EPA / NIEHS)
# Calls of active or inactive are those of the source. Rule for the calls: active = hit-call score of the fitted dose curve at least 0.9, where 1 is the maximum; inactive = score below 0.9.
# Key:
# Details in all cases: mRNA level, 48 h; actives raise or lower the signal
# [1] = read-out: Hypoxia-inducible factor 1-alpha (Homo sapiens) (UniProt Q16665); assay: LTEA_HepaRG_HIF1A: Life Technologies and Expression Analysis (LTEA) Assay for Hypoxia-inducible factor 1 (HIF1A) Trancription factor using HepaRG (AID 2283503)
# Procedure, shortened: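 Differentiated HepaRG cells in serum-free induction medium exposed 48 h, in duplicate, to 8-point half-log series from 100 uM in 0.5% DMSO. HIF1A mRNA measured by TaqMan qRT-PCR, normalized to ACTB/GAPDH/POLR2A, fitted bidirectionally versus DMSO.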
# [2] = read-out: 3-Hydroxy-3-Methylglutaryl-CoA Synthase 2 (HMGCS2), HMGCS2 (gene 3158); assay: LTEA_HepaRG_HMGCS2: Life Technologies and Expression Analysis (LTEA) Assay for 3-Hydroxy-3-Methylglutaryl-CoA Synthase 2 (HMGCS2) using HepaRG (AID 2283504)
# Procedure, shortened: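 This steatosis marker was read as HMGCS2 mRNA change in HepaRG cells treated 48 h with up to 100 uM chemical. Normalisation used housekeeping genes; activity in either direction was fitted relative to 0.5% DMSO vehicle.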
# HGF (gene 3082) = assay: LTEA_HepaRG_HGF: Life Technologies and Expression Analysis (LTEA) Assay for Hepatocyte Growth Facto (HGF) using HepaRG (AID 2283505)
# Procedure, shortened: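 Using HepaRG monolayers kept in 0.5% DMSO, chemicals were tested in duplicate over eight half-log concentrations from 100 uM for 48 h. Endpoint: HGF mRNA change relative to DMSO, normalized to ACTB/GAPDH/POLR2A.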
# [3] = read-out: Insulin Like Growth Factor 1 (IGF1), IGF1 (gene 3479); assay: LTEA_HepaRG_IGF1: Life Technologies and Expression Analysis (LTEA) Assay for Insulin Like Growth Factor 1 (IGF1) using HepaRG (AID 2283506)
# Procedure, shortened: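 HepaRG, plated 48 h, then switched to serum-free induction media; test chemical 8-pt half-log from 100 uM (0.5% DMSO), duplicate, 48 h. Lysis in RLT, TaqMan qRT-PCR, norm. ACTB/GAPDH/POLR2A. Bidirectional fit vs DMSO.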
# [4] = read-out: Intercellular Adhesion Molecule 1 (ICAM1), ICAM1 (gene 3383); assay: LTEA_HepaRG_ICAM1: Life Technologies and Expression Analysis (LTEA) Assay for Intercellular Adhesion Molecule 1 (ICAM1) using HepaRG (AID 2283507)
# Procedure, shortened: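 Using the human liver line HepaRG, compounds are tested in duplicate over 48 h at concentrations up to 100 uM. Expression is determined by TaqMan qRT-PCR, normalized to endogenous controls, and analysed relative to 0.5% DMSO vehicle.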
# [5] = read-out: Insulin-like growth factor-binding protein 1 (IGFBP1), IGFBP1 (gene 3484); assay: LTEA_HepaRG_IGFBP1: Life Technologies and Expression Analysis (LTEA) Assay for Insulin-like growth factor-binding protein 1 (IGFBP1) using HepaRG (AID 2283508)
# Procedure, shortened: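 HepaRG, 48 h, 8 conc. (max 100 uM, half-log), duplicates, 0.5% DMSO. Readout: TaqMan qRT-PCR, ACTB/GAPDH/POLR2A normalisation. Fit: bidirectional vs DMSO.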
# [6] = read-out: Interleukin 6 (IL6), IL6 (gene 3569); assay: LTEA_HepaRG_IL6: Life Technologies and Expression Analysis (LTEA) Assay for Interleukin 6 (IL6) using HepaRG (AID 2283509)
# Procedure, shortened: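 HepaRG, ~100,000 cells/well, 48 h pre-culture; serum-free induction medium; cmpd 8-pt half-log from 100 uM, 0.5% DMSO, duplicate, 48 h. Lysis in RLT, TaqMan qRT-PCR; gain or loss vs DMSO.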
# [7] = read-out: Potassium channel subfamily K member 1 (KCNK1), KCNK1 (gene 3775); assay: LTEA_HepaRG_KCNK1: Life Technologies and Expression Analysis (LTEA) Assay for Potassium channel subfamily K member 1 (KCNK1) using HepaRG (AID 2283511)
# Procedure, shortened: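 Gain or loss of KCNK1 mRNA is the read-out, quantified by qRT-PCR against three housekeeping genes after 48 h chemical treatment of human HepaRG liver cells. Concentrations ran from 100 uM downward in half-log steps, vehicle 0.5% DMSO.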
# [8] = read-out: Keratin 19 (KRT19), KRT19 (gene 3880); assay: LTEA_HepaRG_KRT19: Life Technologies and Expression Analysis (LTEA) Assay for Keratin 19 (KRT19) using HepaRG (AID 2283512)
# Procedure, shortened: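 Readout is qRT-PCR of KRT19 mRNA, normalized to ACTB, GAPDH and POLR2A, from HepaRG cells treated 48 h with eight-point half-log dilutions topping at 100 uM. Activity in either direction is scored relative to 0.5% DMSO vehicle.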
# [9] = read-out: JUN Transcription Factor, JUN (gene 3725); assay: LTEA_HepaRG_JUN: Life Technologies and Expression Analysis (LTEA) Assay for JUN Transcription Factor using HepaRG (AID 2283513)
# Procedure, shortened: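 Cells plated 48 h, medium switched to serum-free induction medium, then dosed 48 h (100 uM top, half-log dilutions, 0.5% DMSO). RNA isolated; JUN measured by qRT-PCR against three housekeeping genes; gain or loss fitted relative to DMSO.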
# [10] = read-out: Lipase C (LIPC), LIPC (gene 3990); assay: LTEA_HepaRG_LIPC: Life Technologies and Expression Analysis (LTEA) Assay for Lipase C (LIPC) using HepaRG (AID 2283514)
# Procedure, shortened: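 Read-out is LIPC transcript level by TaqMan qRT-PCR, normalized to three housekeeping genes, after 48 h chemical treatment of human HepaRG liver cells. Curves span eight concentrations topping at 100 uM; activity in either direction scored relative to 0.5% DMSO.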
# [11] = read-out: Lipoprotein lipase (LPL), LPL (gene 4023); assay: LTEA_HepaRG_LPL: Life Technologies and Expression Analysis (LTEA) Assay for Lipoprotein lipase (LPL) using HepaRG (AID 2283515)
# Procedure, shortened: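 Read-out is LPL transcript level by qRT-PCR, normalized to three housekeeping genes and fitted bidirectionally against the DMSO control. Human HepaRG cells received chemicals for 48 h at up to 100 uM.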
# [12] = read-out: MicroRNA 122 (MIR122), gene 406906; assay: LTEA_HepaRG_MIR122: Life Technologies and Expression Analysis (LTEA) Assay for MicroRNA 122 (MIR122) using HepaRG (AID 2283516); note: the transcript read is the microRNA miR-122
# Procedure, shortened: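 HepaRG plated 48 h, switched to serum-free induction medium, then treated in duplicate for 48 h (100 uM top, half-log steps, 0.5% DMSO vehicle). RNA isolated, qRT-PCR performed, concentration-response fitted both directions relative to DMSO.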
# [13] = read-out: matrix metalloproteinase-10 (MMP10), MMP10 (gene 4319); assay: LTEA_HepaRG_MMP10: Life Technologies and Expression Analysis (LTEA) Assay for matrix metalloproteinase-10 (MMP10) using HepaRG (AID 2283517)
# Procedure, shortened: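 Gain or loss of MMP10 mRNA is fitted relative to the 0.5% DMSO vehicle. The human hepatic line HepaRG receives a 48-hour serum-free exposure, in duplicate, with a maximum concentration of 100 uM.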
# MYC, MYC (gene 4609) = assay: LTEA_HepaRG_MYC: Life Technologies and Expression Analysis (LTEA) Assay for MYC using HepaRG (AID 2283518)
# Procedure, shortened: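 Expression changes were scored by TaqMan qRT-PCR with ACTB, GAPDH and POLR2A normalization. Cultures in serum-free induction medium received duplicate 8-point concentration series, highest 100 uM, for 48 h; DMSO (0.5%) served as baseline.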
# [14] = read-out: matrix metalloproteinase-3 (MMP3), MMP3 (gene 4314); assay: LTEA_HepaRG_MMP3: Life Technologies and Expression Analysis (LTEA) Assay for matrix metalloproteinase-3 (MMP3) using HepaRG (AID 2283519)
# Procedure, shortened: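 HepaRG, human; 48 h dosing, 8 conc. (max 100 uM, half-log), duplicate, 0.5% DMSO. Readout: MMP3 transcript by Fluidigm TaqMan qRT-PCR, ACTB/GAPDH/POLR2A-normalised. Gain or loss fitted vs DMSO.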
# [15] = read-out: Paternally Expressed 10 (PEG10), PEG10 (gene 23089); assay: LTEA_HepaRG_PEG10: Life Technologies and Expression Analysis (LTEA) Assay for Paternally Expressed 10 (PEG10) using HepaRG (AID 2283520)
# Procedure, shortened: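 HepaRG, 48 h post-plating → serum-free induction medium → 48 h chemical exposure (duplicate, 8-pt, max 100 uM, half-log, 0.5% DMSO) → lysis in RLT → TaqMan qRT-PCR for PEG10, ACTB/GAPDH/POLR2A normalisation.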
# [16] = read-out: Protein phosphatase 2A (PPP2R4), PTPA (gene 5524); assay: LTEA_HepaRG_PPP2R4: Life Technologies and Expression Analysis (LTEA) Assay for Protein phosphatase 2A (PPP2R4) using HepaRG (AID 2283522)
# Procedure, shortened: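 Readout is PPP2R4 transcript level by microfluidic qRT-PCR after 48 h chemical treatment of human HepaRG liver cells. Concentrations spanned 100 uM downward in half-log steps; gain or loss of signal was fitted relative to DMSO.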
# [17] = read-out: Nuclear factor NF-kappa-B p105 subunit (Homo sapiens) (UniProt P19838); assay: LTEA_HepaRG_NFKB1: Life Technologies and Expression Analysis (LTEA) Assay for Nuclear Factor Kappa B Subunit 1 (NFKB1) using HepaRG (AID 2283521);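 note: differentiated human HepaRG liver cells in serum-free induction medium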
# Procedure, shortened: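 NFKB1 transcript was measured by TaqMan qRT-PCR on Fluidigm arrays, normalised to three housekeeping genes and fitted in both directions against 0.5% DMSO. HepaRG cells were dosed in duplicate for 48 h in serum-free induction medium, eight half-log steps from 100 uM.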
# Chain of Hypoxia-inducible factor 1-alpha (Homo sapiens) (Q16665 whole entry, looked up): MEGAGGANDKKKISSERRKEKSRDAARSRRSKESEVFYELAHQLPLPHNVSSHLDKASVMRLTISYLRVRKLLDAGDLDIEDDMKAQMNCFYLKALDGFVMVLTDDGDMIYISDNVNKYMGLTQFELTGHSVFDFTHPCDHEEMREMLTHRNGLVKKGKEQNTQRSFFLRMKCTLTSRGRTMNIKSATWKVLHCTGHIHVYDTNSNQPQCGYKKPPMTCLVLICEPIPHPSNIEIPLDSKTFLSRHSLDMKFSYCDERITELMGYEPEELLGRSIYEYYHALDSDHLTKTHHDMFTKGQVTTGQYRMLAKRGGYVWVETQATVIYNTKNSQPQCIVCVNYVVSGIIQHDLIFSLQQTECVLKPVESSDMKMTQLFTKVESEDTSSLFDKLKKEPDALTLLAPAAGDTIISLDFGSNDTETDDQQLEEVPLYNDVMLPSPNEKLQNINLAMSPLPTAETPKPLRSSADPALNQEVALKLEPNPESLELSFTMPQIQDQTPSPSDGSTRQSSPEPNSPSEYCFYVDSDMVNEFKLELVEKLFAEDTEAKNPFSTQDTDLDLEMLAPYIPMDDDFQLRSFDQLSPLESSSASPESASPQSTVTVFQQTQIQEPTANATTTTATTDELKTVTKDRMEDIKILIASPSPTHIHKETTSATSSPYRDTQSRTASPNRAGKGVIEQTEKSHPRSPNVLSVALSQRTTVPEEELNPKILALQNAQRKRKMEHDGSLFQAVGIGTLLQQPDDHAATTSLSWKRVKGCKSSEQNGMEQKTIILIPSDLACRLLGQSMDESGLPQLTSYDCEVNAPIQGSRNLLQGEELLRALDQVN
# Chain of Nuclear factor NF-kappa-B p105 subunit (Homo sapiens) (P19838 whole entry, looked up): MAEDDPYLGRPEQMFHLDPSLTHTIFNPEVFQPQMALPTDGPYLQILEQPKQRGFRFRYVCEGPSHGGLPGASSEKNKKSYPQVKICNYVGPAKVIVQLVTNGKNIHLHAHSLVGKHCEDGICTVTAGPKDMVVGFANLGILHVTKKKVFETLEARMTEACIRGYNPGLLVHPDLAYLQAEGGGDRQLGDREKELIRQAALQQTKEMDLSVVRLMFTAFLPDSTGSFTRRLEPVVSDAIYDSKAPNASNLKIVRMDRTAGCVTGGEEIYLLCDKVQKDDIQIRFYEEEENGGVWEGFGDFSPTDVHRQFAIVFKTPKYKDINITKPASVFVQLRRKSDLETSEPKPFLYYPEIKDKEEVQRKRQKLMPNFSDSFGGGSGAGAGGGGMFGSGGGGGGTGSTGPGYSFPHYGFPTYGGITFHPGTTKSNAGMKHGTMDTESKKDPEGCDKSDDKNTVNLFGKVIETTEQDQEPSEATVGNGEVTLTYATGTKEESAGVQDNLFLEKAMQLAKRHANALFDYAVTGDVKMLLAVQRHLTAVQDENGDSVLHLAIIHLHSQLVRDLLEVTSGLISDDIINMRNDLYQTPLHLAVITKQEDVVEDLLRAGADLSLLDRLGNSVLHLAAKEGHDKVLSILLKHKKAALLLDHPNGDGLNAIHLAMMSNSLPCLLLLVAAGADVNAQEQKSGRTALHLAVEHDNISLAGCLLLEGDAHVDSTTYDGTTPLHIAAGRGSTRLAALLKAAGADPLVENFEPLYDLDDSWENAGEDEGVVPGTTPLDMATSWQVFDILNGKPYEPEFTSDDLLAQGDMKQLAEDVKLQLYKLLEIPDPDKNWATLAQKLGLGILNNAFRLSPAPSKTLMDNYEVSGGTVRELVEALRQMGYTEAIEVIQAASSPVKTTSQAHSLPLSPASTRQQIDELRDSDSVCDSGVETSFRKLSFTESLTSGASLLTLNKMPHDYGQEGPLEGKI
structure (smiles),measurement,setting,value
N#Cc1c(Cl)c(Cl)c(Cl)c(C#N)c1Cl,outcome,[1],inactive
same,outcome,[2],inactive
same,outcome,HGF (gene 3082),inactive
same,outcome,[3],inactive
same,outcome,[4],inactive
same,AC50,[5],3.27 µM (active)
same,outcome,[6],inactive
same,outcome,[7],inactive
same,AC50,[8],12.7 µM (active)
same,outcome,[9],inactive
same,AC50,[10],50 µM (active)
same,AC50,[11],18 µM (active)
same,AC50,[12],90.9 µM (active)
same,AC50,[13],15.6 µM (active)
same,AC50,"MYC, MYC (gene 4609)",50 µM (active)
same,AC50,[14],21 µM (active)
same,outcome,[15],inactive
same,outcome,[16],inactive
CNC(=O)Oc1cccc(N=CN(C)C)c1,outcome,[1],inactive
same,outcome,[2],inactive
same,outcome,HGF (gene 3082),inactive
same,outcome,[3],inactive
same,outcome,[4],inactive
same,outcome,[5],inactive
same,outcome,[6],inactive
same,outcome,[7],inactive
same,outcome,[8],inactive
same,outcome,[9],inactive
same,outcome,[10],inactive
same,outcome,[11],inactive
same,outcome,[12],inactive
same,outcome,[13],inactive
same,outcome,"MYC, MYC (gene 4609)",inactive
same,outcome,[14],inactive
same,outcome,[15],inactive
same,outcome,[16],inactive
O=S1OCC2C(CO1)C1(Cl)C(Cl)=C(Cl)C2(Cl)C1(Cl)Cl (stereo not drawn),outcome,[1],inactive
same,AC50,[2],77.3 µM (active)
same,outcome,HGF (gene 3082),inactive
same,AC50,[3],42.2 µM (active)
same,outcome,[4],inactive
same,AC50,[5],83.4 µM (active)
same,outcome,[6],inactive
same,outcome,[7],inactive
same,outcome,[8],inactive
same,outcome,[9],inactive
same,AC50,[10],62.7 µM (active)
same,AC50,[11],87.5 µM (active)
same,AC50,[12],89.1 µM (active)
same,outcome,[13],inactive
same,AC50,"MYC, MYC (gene 4609)",77.5 µM (active)
same,outcome,[14],inactive
same,outcome,[15],inactive
same,outcome,[17],inactive
same,outcome,[16],inactive
CCC(C)(NC(=O)c1cc(Cl)c(C)c(Cl)c1)C(=O)CCl (stereo not drawn),outcome,[1],inactive
same,AC50,[2],80.6 µM (active)
same,AC50,HGF (gene 3082),77.4 µM (active)
same,outcome,[3],inactive
same,outcome,[4],inactive
same,AC50,[5],80.8 µM (active)
same,outcome,[6],inactive
same,AC50,[7],50.2 µM (active)
same,AC50,[8],32.4 µM (active)
same,outcome,[9],inactive
same,AC50,[10],50.2 µM (active)
same,AC50,[11],90.1 µM (active)
same,AC50,[12],75.5 µM (active)
same,AC50,[13],50.2 µM (active)
same,AC50,"MYC, MYC (gene 4609)",50.2 µM (active)
same,outcome,[14],inactive
same,AC50,[15],59.2 µM (active)
same,outcome,[17],inactive
same,outcome,[16],inactive
CNC(=O)/C=C(\C)OP(=O)(OC)OC,outcome,[1],inactive
same,outcome,[2],inactive
same,outcome,HGF (gene 3082),inactive
same,outcome,[3],inactive
same,outcome,[4],inactive
same,outcome,[5],inactive
same,outcome,[6],inactive
same,outcome,[7],inactive
same,outcome,[8],inactive
same,outcome,[9],inactive
same,outcome,[10],inactive
same,outcome,[11],inactive
same,outcome,[12],inactive
same,outcome,[13],inactive
same,outcome,"MYC, MYC (gene 4609)",inactive
same,outcome,[14],inactive
same,outcome,[15],inactive
same,outcome,[16],inactive
CCCN(CCOc1c(Cl)cc(Cl)cc1Cl)C(=O)n1ccnc1,outcome,[1],inactive
same,AC50,[2],29.7 µM (active)
same,outcome,HGF (gene 3082),inactive
same,AC50,[3],24.4 µM (active)
same,AC50,[4],50 µM (active)
same,AC50,[5],24.4 µM (active)
same,AC50,[6],36.5 µM (active)
same,AC50,[7],62 µM (active)
same,AC50,[8],12.7 µM (active)
same,AC50,[9],50 µM (active)
same,AC50,[10],44.3 µM (active)
same,AC50,[11],25.7 µM (active)
same,AC50,[12],11.7 µM (active)
same,AC50,[13],57.8 µM (active)
same,AC50,"MYC, MYC (gene 4609)",39.5 µM (active)
same,AC50,[14],80.2 µM (active)
same,AC50,[15],6.24 µM (active)
same,outcome,[16],inactive
Clc1ccccc1-c1nnc(-c2ccccc2Cl)nn1,outcome,[1],inactive
same,outcome,[2],inactive
same,outcome,HGF (gene 3082),inactive
same,outcome,[3],inactive
same,outcome,[4],inactive
same,outcome,[5],inactive
same,outcome,[6],inactive
same,outcome,[7],inactive
same,AC50,[8],21.5 µM (active)
same,outcome,[9],inactive
same,outcome,[10],inactive
same,outcome,[11],inactive
same,outcome,[12],inactive
same,outcome,[13],inactive
same,outcome,"MYC, MYC (gene 4609)",inactive
same,outcome,[14],inactive
same,AC50,[15],30.7 µM (active)
same,outcome,[16],inactive
